Screening data from PubChem BioAssay.
RecA splice inh: Mtb RecA intein splicing inhibitors, primary screen, biochemical, fluorescence, HTS. 0.75% of 290,000 active. AID 2221, 2009. cell-free RecA intein splicing. inhibition, % (no concentration beside the values); in the data active means inhibition above about 30%
Target sequence (P9WHJ3 whole entry, looked up, canonical isoform): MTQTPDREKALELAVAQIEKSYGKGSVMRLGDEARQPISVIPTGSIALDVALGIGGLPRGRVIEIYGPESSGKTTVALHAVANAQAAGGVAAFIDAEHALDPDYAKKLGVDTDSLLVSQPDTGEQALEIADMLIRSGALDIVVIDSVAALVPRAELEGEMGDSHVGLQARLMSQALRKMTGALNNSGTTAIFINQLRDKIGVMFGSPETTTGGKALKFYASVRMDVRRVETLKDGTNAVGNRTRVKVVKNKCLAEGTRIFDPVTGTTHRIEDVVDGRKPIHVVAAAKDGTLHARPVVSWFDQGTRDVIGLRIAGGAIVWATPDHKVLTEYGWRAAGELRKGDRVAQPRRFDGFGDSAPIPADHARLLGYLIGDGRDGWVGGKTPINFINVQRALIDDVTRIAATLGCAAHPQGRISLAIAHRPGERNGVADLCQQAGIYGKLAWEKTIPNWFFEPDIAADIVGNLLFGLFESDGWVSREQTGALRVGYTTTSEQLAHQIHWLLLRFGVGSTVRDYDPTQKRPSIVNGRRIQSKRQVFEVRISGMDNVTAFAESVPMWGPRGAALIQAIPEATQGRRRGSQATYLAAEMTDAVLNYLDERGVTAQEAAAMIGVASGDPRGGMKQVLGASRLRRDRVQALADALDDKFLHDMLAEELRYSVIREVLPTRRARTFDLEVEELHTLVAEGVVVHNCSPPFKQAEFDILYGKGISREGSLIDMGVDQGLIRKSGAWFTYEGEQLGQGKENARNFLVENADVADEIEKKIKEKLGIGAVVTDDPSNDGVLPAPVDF
PrPC surface inh: inhibitors of human cell surface prion protein PrPC, primary screen, cell-based, TR-FRET | TR-FRET read-out | AID 720596, 2013 | 0.43% of 370,000 active | inhibition, % at 13.8 µM | Major prion protein (Homo sapiens), P04156; in the data active means inhibition above about 24%
BJeLR viability: MLPCN primary cell-based screen for lethality selective to Ras in HRASV12 cells; BJeLR (HRASV12) viability, CellTiter-Glo ATP luminescence, 48 h; inhibition, % (concentration not given with the values); 0.17% of 300,000 active; AID 1554, 2009; in the data active means inhibition above about 50%
GDH-TPI inh: GDH-TPI coupling enzyme inhibitors, primary screen, artefact control for M. tuberculosis FBA inhibitor project, biochemical, absorbance, full deck. AID 588335, 2011. GDH-TPI coupled enzyme counterscreen, NADH absorbance. inhibition, % at 4.8 µM. 1.2% of 360,000 active; in the data active means inhibition above about 30%
Mtb FBA inh: Mtb FBA enzyme inhibitors, primary screen, biochemical, fluorescence, strain H37Rv; Fructose-bisphosphate aldolase (Mycobacterium tuberculosis (strain ATCC 25618 / H37Rv)), …; purified M. tuberculosis FBA, fluorescence read-out; inhibition, % at 1 µM; 2.3% of 360,000 active; AID 588726, 2011; in the data active means inhibition above about 27%
GFP chromophore: counter-screen: blocks GFP chromophore formation, dose response, counter-screen, biochemical, fluorescence, homogeneous | cell-free GFP chromophore formation | EC50, µM | 83% of 2,100 active | shares compounds with RecA splice inh; call rule not given here
Of the large screens only hits and unclear results are named; the others gave an inactive call (follow-up assays come after a bar, where shown). An excerpt weighted towards active compounds, which were near 4.2% of everything screened.

CCCCNC(=O)C[C@H]1C[C@@]2(C(=O)OC)C(=C[C@H](C(C)C)O[C@@H]2C2CC2)N(Cc2ccco2)C1=O	none (no result: RecA splice inh, BJeLR viability, GDH-TPI inh, Mtb FBA inh)
CC1(C)C(c2ccco2)=[N+]([O-])C2(CCCCC2=O)N1O (stereo not given)	none
O=C(Oc1ccccc1N1C(=O)CCC1=O)c1ccco1	RecA splice inh 36 | GFP chromophore inactive
O=C(NCc1ccco1)c1ccc2ccccc2n1	none
Nc1ccccc1N1C(=O)c2cccc3cccc(c23)C1=O	none
Cc1cc(NCCN2CCOCC2)n2nc(C)c(-c3ccccc3)c2n1	none
CCc1[nH]nc2c1C1(CCOC1C)C(C#N)=C(N)O2 (stereo not given)	none
Cc1[nH]n(-c2ccccc2)c(=O)c1C(=O)c1ccccc1	none
CCOC(=O)c1c(NC(=O)/C=C/C(=O)O)sc(C)c1-c1ccc(C)c(C)c1	RecA splice inh 78 | GFP chromophore 14
Nc1ccc(N2CCCCC2)c2nonc12	RecA splice inh 74.7 | GFP chromophore 10.7
CC(C)c1[nH]nc2c1C(c1cccs1)C(C#N)=C(N)O2 (stereo not given)	RecA splice inh 62 | GFP chromophore 28
CCOC(=O)c1nnc(-c2ccccc2)nc1Sc1ccccc1Cl	RecA splice inh 39.5 | GFP chromophore 1.96
COc1cccc(OC[C@@H](O)CN2CCC(C(O)(c3ccccc3)c3ccccc3)CC2)c1	none (no result: RecA splice inh, BJeLR viability, GDH-TPI inh, Mtb FBA inh)
COC(=O)c1ccc(/C=C2\CCn3c2nc2cc(C(=O)O)ccc2c3=O)cc1	none (no result: PrPC surface inh)
CC(=O)Nc1ccc(NC(=O)CSc2ncc(C(=O)Nc3ccccc3)c(=O)n2C)cc1	RecA splice inh 31.4 | GFP chromophore 0.115
COc1ccccc1NC(=O)C(Sc1ccccc1)c1ccccc1 (stereo not given)	none
COc1ccc(Br)cc1[C@H]1[C@H]2C=CC[C@@H](C)[C@@H]2C(=O)N1Cc1ccccc1	RecA splice inh 34.1 | GFP chromophore inactive
CCc1c(C)[nH]c2nc3ccccc3n2c1=O	none
CCCCNC(=O)C1(C(=O)c2ccc(OC)cc2)CC(c2ccccn2)=NO1 (stereo not given)	none (no result: RecA splice inh, BJeLR viability, GDH-TPI inh, Mtb FBA inh)
Clc1ccc(/C=N/N2CCCCC2)cc1	none
CCOC(=O)CN1C(=O)[C@]2(OCCC=C[C@H]2C)c2c(Br)cccc21	none (no result: RecA splice inh, BJeLR viability, GDH-TPI inh, Mtb FBA inh)
COc1ccc(C2OCCNC3C2C(=O)N(Cc2ccc(OC)cc2OC)C3Cc2ccccc2)cc1 (stereo not given)	none (no result: RecA splice inh, BJeLR viability, GDH-TPI inh, Mtb FBA inh)
Cc1oc2c(c1C(=O)NCc1cccnc1)C(=O)c1ccccc1C2=O	RecA splice inh 74.7, BJeLR viability 75.9 (no result: PrPC surface inh, GDH-TPI inh, Mtb FBA inh) | GFP chromophore 0.623
O=c1c(Cl)c(Cl)cnn1Cc1nnc(-c2ccc(Cl)cc2)o1	RecA splice inh 37.4 | GFP chromophore 9.33
N=c1c2c(ncn1Cc1ccco1)Oc1ccc3ccccc3c1C2c1ccccc1 (stereo not given)	RecA splice inh 30 | GFP chromophore 33
Oc1cc(O)cc(C=Cc2ccc(O)c(O)c2)c1	none (no result: RecA splice inh, BJeLR viability, GDH-TPI inh, Mtb FBA inh)
O=C(O)c1cccc(Nc2cc(Cl)c3nonc3c2[N+](=O)[O-])c1	RecA splice inh 88.3 | GFP chromophore 4.77
Cc1cc(C(=O)O[C@H]2CCC[C@]3(C(=O)N(Cc4ccccc4)c4ccccc43)[C@H]2NC(=O)CCc2ccccc2)no1	none (no result: RecA splice inh, BJeLR viability, GDH-TPI inh, Mtb FBA inh)
O=C(NC1CCCC1)C(c1ccc(Cl)cc1)N(Cc1ccc(F)cc1)C(=O)CCl (stereo not given)	RecA splice inh 67.1 (no result: PrPC surface inh) | GFP chromophore 2.71
CC(=O)n1cc(N(C(=O)CCl)c2ccc(C)cc2)c2ccccc21	RecA splice inh 91.2, BJeLR viability 84.4 | GFP chromophore 1.73
C=CCNc1cccc2c1S(=O)(=O)N[C@H](Cc1ccccc1)CO2	none (no result: RecA splice inh, BJeLR viability, GDH-TPI inh, Mtb FBA inh)
CN1C(=O)c2cc(NC(=O)C3CC3)ccc2OC[C@H]2O[C@@H](CC(=O)NC3CCC3)CC[C@@H]21	none (no result: RecA splice inh, BJeLR viability, GDH-TPI inh, Mtb FBA inh)
CCOC(=O)C1Cn2c(nc3c(c2=O)C(C)(C)Cc2ccccc2-3)S1 (stereo not given)	none
Cc1cc(-c2cc(NC(=O)Cc3c[nH]c4ccccc34)ccc2Nc2cccnc2)ccc1F	none (no result: RecA splice inh, BJeLR viability, GDH-TPI inh, Mtb FBA inh)
CCOC(=O)C(Nc1ccc2ccccc2c1)C(=O)OCC	RecA splice inh 70.5 | GFP chromophore 21.8
Cc1ccc(OC(=O)c2ccc(C)c([N+](=O)[O-])c2)cn1	none
COC(=O)c1sc(-c2ccc(Cl)cc2)cc1NC(=O)/C=C/C(=O)O	RecA splice inh 70 | GFP chromophore 27
CCn1c(COc2cccc3ccccc23)nnc1SCC(N)=O	none | GFP chromophore inactive
COc1ccc(C2=NN(c3ccccc3)C(=O)/C2=C\c2ccc(O)c(OC)c2)cc1	RecA splice inh 93 | GFP chromophore 2.6
COc1cc(/C=C2/C(=O)N(c3cccc(Br)c3)N=C2C)cc(OC)c1O	RecA splice inh 87 | GFP chromophore 4.3
Oc1ccccc1C=Nn1c(-c2ccccc2F)n[nH]c1=S	none (no result: RecA splice inh, BJeLR viability, GDH-TPI inh, Mtb FBA inh)
CC1=NN(c2ccccc2)C(=O)/C1=C/c1cccc(C)c1	RecA splice inh 92 | GFP chromophore 2.3
Cc1onc(-c2c(Cl)cccc2Cl)c1C(=O)N1C(C)CCCC1C (stereo not given)	RecA splice inh 81 | GFP chromophore inactive
COCCSc1ccccc1C(=O)Nc1nnc(COC)s1	none
N#C/C(=C/c1cc(Cl)c(O)c(Cl)c1)C(=O)N1CCCCC1	none
Cc1ccc(CSc2nnc(-c3cc(-c4ccc(C)cc4)n[nH]3)n2N)cc1	none (no result: RecA splice inh, BJeLR viability, GDH-TPI inh, Mtb FBA inh)
CC(C)c1nnc(NC(=O)CCC(=O)N2CCN(Cc3ccc(F)cc3)CC2)s1	none
Cc1ccc(S(=O)(=O)N2CCN(C(=O)c3ccccc3Cc3ccccc3)CC2)c(C)c1	RecA splice inh 30 | GFP chromophore inactive
CC(=O)Oc1ccc2c(=O)oc(-c3ccccc3C)nc2c1	RecA splice inh 33.2 | GFP chromophore inactive
O=C(Nc1cccc([N+](=O)[O-])c1)NC1CCCCN(Cc2ccc(Cl)cc2)C1=O (stereo not given)	none (no result: RecA splice inh, BJeLR viability, GDH-TPI inh, Mtb FBA inh)
Cc1nn(-c2ccc3ccccc3c2)c(=O)c2ccccc12	none
Cn1c(=O)c([N+](=O)[O-])c(-n2ccnc2)c2ccccc21	RecA splice inh 65.7 | GFP chromophore 18.6
C/C(=N/NC(=O)c1cccnc1)c1cccc(O)c1	none (no result: RecA splice inh, BJeLR viability, GDH-TPI inh, Mtb FBA inh)
